Results published in PubChem BioAssay (NCATS).
Several values for one entry are separate records, joined by “and”; a condition that tells them apart may be missing. Equal entries are not always repeated. Records with an inconclusive call do not appear. A number with no mark means an inactive call. Calls follow the shape of the full dose curve.

Target: Bile acid receptor (Homo sapiens) (UniProt Q96RI1)
Assay: qHTS assay for small molecule agonists of farnesoid X receptor signaling (AID 588527);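 also: series mostly up to about 77 µM; 0% = vehicle basal and 100% = reference agonist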
Details: HEK293T FXR-UAS-bla, beta-lactamase ratio, 16 h; activation: active compounds read high
Procedure, shortened: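 Quantitative HTS used FXR-UAS-bla HEK293T cells with 16 h compound incubation at 37 C. EC50 values came from concentration-response curves normalized to chenodeoxycholic acid.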

Chain of Bile acid receptor (Homo sapiens) (Q96RI1 whole entry, looked up): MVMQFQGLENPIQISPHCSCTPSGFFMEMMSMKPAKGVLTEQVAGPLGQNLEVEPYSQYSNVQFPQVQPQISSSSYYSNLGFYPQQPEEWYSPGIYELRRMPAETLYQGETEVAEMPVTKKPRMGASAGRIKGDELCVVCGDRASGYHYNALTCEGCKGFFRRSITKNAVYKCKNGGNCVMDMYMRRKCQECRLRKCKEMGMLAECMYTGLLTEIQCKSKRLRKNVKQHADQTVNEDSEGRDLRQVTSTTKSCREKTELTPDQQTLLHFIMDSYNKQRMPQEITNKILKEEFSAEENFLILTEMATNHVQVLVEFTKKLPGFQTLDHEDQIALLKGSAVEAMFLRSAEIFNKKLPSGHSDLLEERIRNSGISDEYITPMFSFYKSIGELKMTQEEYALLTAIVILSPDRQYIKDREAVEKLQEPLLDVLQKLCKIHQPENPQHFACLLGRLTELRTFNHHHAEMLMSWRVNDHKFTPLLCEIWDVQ

SMILES | activation
CN(C)Cc1cc(CN(C)C)c(O)c(CN(C)C)c1 | -0.172%
C=CC(=O)OCC[N+](C)(C)C | -2.87%
C=C[Si](OCCOC)(OCCOC)OCCOC | -1.57%
CCCCCCCCCCCCCCCCN(C)C | 3.83%
Cc1cccc([N+](=O)[O-])c1C(=O)O | -1.22%
CCCCCCCC(=O)Oc1c(Br)cc(C#N)cc1Br | 1.95%
CCOCCO | 0.436%
COC(=O)c1ccc(C=O)cc1 | 0.0505% and 0.394%
CC(C)(C)CC(C)(C)c1ccc(OCCO)cc1 | 2.48%
c1ccc2cc3ccccc3cc2c1 | -1.8%
CCC(C)Nc1ccc(NC(C)CC)cc1 (stereo not given) | -2.74%
C[Si](Cl)(Cl)[Si](C)(Cl)Cl | 5.31%
Cn1c(=O)[nH]c(=O)n(C2CCCCC2)c1=O | 2.64%
CCN(Cc1c(F)cccc1Cl)c1c([N+](=O)[O-])cc(C(F)(F)F)cc1[N+](=O)[O-] | 8.75%
CCN(CC)c1ccc(N)cc1 | -0.874%
CCCCCCCCCCCC(=O)OC | 11.1%
CC(=O)O[C@@H]1CC(C)=C2[C@H]1[C@H](C)CC[C@H]2/C=C(\C)C(=O)O | 0.825%
COc1ccc(OC)c(OC)c1 | 0.0379%
N#CSCSc1nc2ccccc2s1 | 15%
O=C(O)CC(C(=O)O)C(CC(=O)O)C(=O)O (stereo not given) | -1.38% and -0.082%

SMILES | activation
CCCCCCCCCCO | -3.92%
CC(C=O)Cc1ccc(C(C)(C)C)cc1 (stereo not given) | 0.434% and 1.86%
O=C(Nc1ccccc1)c1cc(Cl)ccc1O | 1.59%
CCCCO | 0.769% and 0.512%
CNc1nc(=O)n(C2CCCCC2)c(=O)n1C | -6.04%
CC(C)c1ccc(C(C)C)cc1 | 2.92%
NC1=NC(S)C2N=CN=C2N1 (stereo not given) | 2.34%
Cc1ccc(O)c(N)c1 | -0.664%
Nc1cccc(N)c1 | 0.315%
CCCCCCCCCCCC[N+](C)(C)C | 0.368%
CC/C=C/C/C=C/C/C=C/CCCCCCCC(=O)OCC | 1.74%
CCCCCCCCOc1ccc(C(=O)O)cc1 | 11.7%
CC(=O)Nc1ccc(C(=O)CCl)cc1 | 2.69%
CC1(C)[C@@H]([C@@H](Br)C(Br)(Br)Br)[C@H]1C(=O)O[C@H](C#N)c1cccc(Oc2ccccc2)c1 | 6.35%
C=CCCCCCC | -0.782%
Cc1ccc(C)o1 | 1.14%
C=CC(=O)OCCCCCCOC(=O)C=C | -0.189%
Cc1ccc(C(C)(C)C)c(O)c1 | -1.53%
Nc1ccc(N)c(Cl)c1 | -0.837%
CCCC[O][Al]([O]CCCC)[O]CCCC | 1.48%
